Compound activity: PubChem, several laboratories
RecA splice inh = Mtb RecA intein splicing inhibitors, primary screen, biochemical, fluorescence, HTS; Protein RecA (Mycobacterium tuberculosis (strain ATCC 25618 / H37Rv)), P9WHJ3; cell-free RecA intein splicing; inhibition, % (no concentration beside the values); 0.75% of 290,000 active; in the data active means inhibition above about 30%;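 further: 0% = vehicle wells and 100% = reference inhibitor control wells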
GDH-TPI counter-1 = GDH-TPI coupling enzyme inhibitors, primary screen, artefact control for M. tuberculosis FBA inhibitor project, biochemical, absorbance, full deck; 1.2% of 360,000 active; inhibition, % at 4.8 µM; GDH-TPI coupled enzyme counterscreen, NADH absorbance;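 further: 0% = DMSO wells and 100% = wells lacking the enzyme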
FBA Mtb inh = Mtb FBA enzyme inhibitors, primary screen, biochemical, fluorescence, strain H37Rv; inhibition, % at 1 µM; purified M. tuberculosis FBA, fluorescence read-out; AID 588726, 2011; 2.3% of 360,000 active; Fructose-bisphosphate aldolase (Mycobacterium tuberculosis (strain ATCC 25618 / H37Rv)), …; in the data active means inhibition above about 27%;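 further: 0% = vehicle and 100% = reference inhibitor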
SARS 3CLpro inh = SARS-CoV 3CLpro protease inhibitors, primary screen, biochemical, quenched FRET. 0.14% of 290,000 active. Replicase polyprotein 1ab (Severe acute respiratory syndrome coronavirus), P0C6X7. inhibition, % at 6 µM. AID 1706, 2009. recombinant SARS-CoV 3CLpro, quenched FRET peptide cleavage; in the data active means inhibition above about 12%
CCHFV vOTU inh = CCHFV vOTU protease inhibitors, primary screen, biochemical, Pep-AMC substrate, fluorescence. inhibition, % at 11.5 µM. 0.55% of 370,000 active. AID 651958, 2012; further: 0% = vehicle wells with enzyme and 100% = no enzyme wells
DUSP3 inh = VHR1 phosphatase inhibitors, primary screen, biochemical, absorbance, uHTS | Dual specificity protein phosphatase 3 (Homo sapiens), P51452 | 0.52% of 290,000 active | recombinant VHR phosphatase, pNPP absorbance | inhibition, % at 13.3 µM | AID 1654, 2009; in the data active means inhibition above about 50%
Target sequence (P51452 whole entry, looked up): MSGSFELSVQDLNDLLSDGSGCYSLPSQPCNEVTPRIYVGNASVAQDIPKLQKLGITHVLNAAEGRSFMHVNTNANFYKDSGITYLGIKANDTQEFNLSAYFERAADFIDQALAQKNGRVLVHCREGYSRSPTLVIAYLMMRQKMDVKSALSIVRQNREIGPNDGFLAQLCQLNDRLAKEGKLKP
Mtb FBA inh conf = M. tuberculosis aldolase blockers, biochemical, fluorescence, strain H37Rv, confirmation. inhibition, % at 1 µM. shares compounds with FBA Mtb inh. 78% of 5,600 active. purified M. tuberculosis FBA, fluorescence read-out; in the data active means inhibition above about 27%;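 further: 0% = vehicle wells and 100% = reference inhibitor wells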
GDH-TPI counter-2 = GDH-TPI coupling enzyme inhibitors, artefact control for M. tuberculosis FBA inhibitor project, biochemical, fluorescence, high throughput; inhibition, % at 1 µM; shares compounds with FBA Mtb inh; 81% of 5,600 active; AID 652141, 2013; GDH-TPI coupled enzyme counterscreen; in the data active means inhibition above about 10%
Active calls of the source: *; i = inactive; . = no result given; + = active, no number. A selection: hits, their analogues and other compounds. The true share with any hit is near 4.7%. Unless noted, no stated cut-off is given here; in the data, active means inhibition above about 30%; inactive means the rest.

SMILES	RecA splice inh	GDH-TPI counter-1	FBA Mtb inh	SARS 3CLpro inh	CCHFV vOTU inh	DUSP3 inh	Mtb FBA inh conf	GDH-TPI counter-2
CCOC(=O)CNC(=O)Nc1nnc(-c2ccc(OCC)cc2)o1	0	-1	63*	-5	-4	14	1	-5
COc1ccc2nc(/C=N/NC(=O)[C@@H]3CCCN3C(=O)OC(C)(C)C)ccc2c1	1	9	99*	5	-72	35	54*	46*
O=S(=O)(Nc1nc2cc3c(cc2nc1Cl)OCCO3)c1ccccc1	-43	3	48*	3	-35	6	61*	37*
COc1ccc(-c2csc(-c3ccc(C(=O)O)cc3)n2)cc1	1	22	49*	3	-43	4	58*	43*
COc1ccc2c(c1)oc(=O)c1c3ccccc3[nH]c21	6	15	15	3	-2	20	.	.
CCN(CC)c1ccc2c(C)c(CN3CCOCC3)c(=O)oc2c1	i	17	88*	3	.	4	-3	-5
Cc1nn(-c2ccccc2)c2sc(C(=O)NCCN3CCOCC3)cc12	7	10	33*	-5	5	19	92*	83*
CCOc1c2ccc(C(=O)NCCc3ccc(C)cc3)cc2nn1CC	0	1	51*	-4	-52	13	121*	105*
CCN(CC)CCCNC(=O)c1cc2c(-c3ccc(Cl)cc3)nn(C)c2s1	.	10	21	-6	-11	15	.	.
Cc1ccc(S(=O)(=O)Oc2ccc(C3C4=C(CCCC4=O)N(CCC(=O)O)C4=C3C(=O)CCC4)cc2Cl)cc1	i	-1	110*	0	-117	-2	-2	-7
CN1CCN(c2ccc(CNC(=O)C3Cc4c(-c5ccc6c(c5)OCO6)ccnc4O3)cc2)CC1 (stereo unspecified)	.	-6	23	.	0	.	.	.
Cc1ccsc1C1C(C#N)=C(N)Oc2n[nH]c(C)c21 (stereo unspecified)	15	11	-4	-8	7	14	.	.
CCCCC[C@@H]1C=C(C(=O)O)[C@H](c2ccc(F)cc2)N1S(=O)(=O)c1ccc(C)cc1	.	10	0	.	18	.	.	.
O=C(N/N=C/c1ccccc1C(F)(F)F)c1ccc(O)cc1	-1	10	-1	2	-3	2	.	.
COc1ccc2oc(=O)c(C(=O)N3CCN(C(=O)c4ccccc4)CC3)cc2c1	-8	1	27*	-2	-51	-3	119*	92*
CCCc1cc(=O)oc2cc(OCC(=O)NC(Cc3ccc(Cl)cc3)C(=O)O)ccc12 (stereo unspecified)	-1	2	18	-1	-1	5	.	.
Nc1cc2c3ccccc3ccc2c2ccccc12	.	11	62*	.	-28	.	+	+
COc1ccc(Oc2c(OC)cc(NCc3ccc(CN)cc3)c3ncccc23)cc1	.	9	0	.	21	.	.	.
CSc1ccc(CNC(=O)C2CCC(=O)N(CCc3cccc(F)c3)C2)cc1 (stereo unspecified)	1	-2	0	-2	-16	38	.	.
OCCN1CCN(c2nc3ccccc3nc2-c2ccccc2)CC1	-6	11	7	4	-19	-6	.	.
COC(=O)C1=C(C(=O)OC)SC2(S1)C(C(=O)OC)=C(C(=O)OC)SC1=C2c2cc(C)cc(C)c2NC1(C)C	-2	4	2	9	17	-10	.	.
